Test results reported in PubChem BioAssay (NCATS).
Inconclusive results are not listed. A call without a number means that no potency is given here. The source made the active and inactive calls. Unless noted, calls follow the shape of the dose curve; as a rule, active = well fitted curve in the direction sought with a large enough effect; inconclusive = small, poorly fitted or top-dose-only effect, or another doubt; inactive = no such curve, though single readings can be large; an effect the other way counts as inactive or inconclusive.

Key:
[1] = molecular target: Calcium and integrin-binding protein 1 (Homo sapiens) (UniProt Q99828); test: Validation qHTS for Identification of Calcium Integrin Binding protein 1 (CIB1) Competitor (AID 1508618)
How it was run: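 CIB1-GST (1 uM final) incubated 15 min at room temperature with compounds (up to 114 uM), then FITC-labelled alphaIIb peptide (100 nM) added. FP read (Ex 480/Em 540) after 15 min, pH 7.4 buffer containing 5 mM CaCl2.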

[2] = Primary qHTS for small molecule stabilizers of the endoplasmic reticulum resident proteome: Secreted ER Calcium Modulated Protein (SERCaMP) assay (AID 1508630)
How it was run: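 GLuc-SERCaMP-expressing SH-SY5Y cells, pretreated 16 h with compound, are challenged with thapsigargin to empty ER calcium stores; after 4 h, coelenterazine is added directly to the medium and luminescence is imaged.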

Papain (Carica papaya) = Papain (Carica papaya) (UniProt P00784); test: Primary qHTS assay for inhibitors of the protease papain (AID 1645873);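 also: papain turnover of Z-FR-AMC read as the AMC fluorescence gain over 10 min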; also: potency is read from the fitted curve at half-maximal effect
[3] = molecular target: Catechol O-methyltransferase (Homo sapiens) (UniProt P21964); test: Confirmatory Screen for Target Class Profiling of Small Molecule Inhibitors of Methyltransferases (AID 1745852; calls by dose curve); conditions: MTase-Glo luminescence, SAH detection, recombinant enzyme; measured here: COMT max response; stronger effect = lower value
[4] = molecular target: Guanidinoacetate N-methyltransferase (Homo sapiens) (UniProt Q14353); test: as above; conditions: MTase-Glo luminescence, SAH detection, recombinant enzyme; activity change, negative = inhibition: at 57.3 µM (top of the series)
[5] = molecular target: Nicotinamide N-methyltransferase (Homo sapiens) (UniProt P40261); test: as above; conditions: MTase-Glo luminescence, SAH detection, recombinant enzyme; measured here: NNMT max response; stronger effect = lower value
[6] = molecular target: Phenylethanolamine N-methyltransferase (Homo sapiens) (UniProt P11086); test: as above; conditions: MTase-Glo luminescence, SAH detection, recombinant enzyme; measured here: PNMT max response; stronger effect = lower value
[7] = molecular target: Rap guanine nucleotide exchange factor 3 (Homo sapiens) (UniProt O95398); test: Confirmatory qHTS for agonist of cAMP-regulated guanine nucleotide exchange factor 3 (EPAC1) (AID 1645881);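 also: EPAC1 catalysed release of BODIPY-GDP from Rap1B seen as fluorescence loss; nearly all actives have a fitted effect of over 75% in size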
[8] = molecular target: Rap guanine nucleotide exchange factor 4 (Homo sapiens) (UniProt Q8WZA2); test: Confirmatory qHTS for agonist of cAMP-regulated guanine nucleotide exchange factor 4 (EPAC2) (AID 1645884);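 also: nucleotide exchange releases bodipy-GDP from Rap1 and this lowers its fluorescence; nearly all actives have a fitted effect of over 65% in size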
[9] = molecular target: Rap guanine nucleotide exchange factor 4 (Homo sapiens) (UniProt Q8WZA2); test: Confirmatory qHTS for antagonist of cAMP-regulated guanine nucleotide exchange factor 4 (EPAC2) (AID 1645885); also: nearly all actives have a fitted effect of over 25% in size
[10] = molecular target: Rap guanine nucleotide exchange factor 3 (Homo sapiens) (UniProt O95398); test: Counterscreen qHTS for antagonist of cAMP-regulated guanine nucleotide exchange factor 3 (EPAC1) (AID 1645888);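 also: fluorescence loss as bound BODIPY-GDP is released from Rap1B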
How it was run: (§1)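 Rap1B–BODIPY-GDP (250 nM) with 50 uM GDP; compounds pin-transferred to 9.74 nM–152 uM final (activator) or from 7.32 nM upwards (inhibitor). Fluorescence Ex/Em 480/540 nm read at 5 and 30 min, then after adding cAMP or buffer, at room temperature.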

[11] = molecular target: Rap guanine nucleotide exchange factor 3 (Homo sapiens) (UniProt O95398); test: Counterscreen qHTS for agonist of cAMP-regulated guanine nucleotide exchange factor 3 (EPAC1) (AID 1645889); also: nearly all actives have a fitted effect of over 40% in size
How it was run: as §1

Rap guanine nucleotide exchange factor 4 (Homo sapiens), sequence (Q8WZA2 whole entry, looked up): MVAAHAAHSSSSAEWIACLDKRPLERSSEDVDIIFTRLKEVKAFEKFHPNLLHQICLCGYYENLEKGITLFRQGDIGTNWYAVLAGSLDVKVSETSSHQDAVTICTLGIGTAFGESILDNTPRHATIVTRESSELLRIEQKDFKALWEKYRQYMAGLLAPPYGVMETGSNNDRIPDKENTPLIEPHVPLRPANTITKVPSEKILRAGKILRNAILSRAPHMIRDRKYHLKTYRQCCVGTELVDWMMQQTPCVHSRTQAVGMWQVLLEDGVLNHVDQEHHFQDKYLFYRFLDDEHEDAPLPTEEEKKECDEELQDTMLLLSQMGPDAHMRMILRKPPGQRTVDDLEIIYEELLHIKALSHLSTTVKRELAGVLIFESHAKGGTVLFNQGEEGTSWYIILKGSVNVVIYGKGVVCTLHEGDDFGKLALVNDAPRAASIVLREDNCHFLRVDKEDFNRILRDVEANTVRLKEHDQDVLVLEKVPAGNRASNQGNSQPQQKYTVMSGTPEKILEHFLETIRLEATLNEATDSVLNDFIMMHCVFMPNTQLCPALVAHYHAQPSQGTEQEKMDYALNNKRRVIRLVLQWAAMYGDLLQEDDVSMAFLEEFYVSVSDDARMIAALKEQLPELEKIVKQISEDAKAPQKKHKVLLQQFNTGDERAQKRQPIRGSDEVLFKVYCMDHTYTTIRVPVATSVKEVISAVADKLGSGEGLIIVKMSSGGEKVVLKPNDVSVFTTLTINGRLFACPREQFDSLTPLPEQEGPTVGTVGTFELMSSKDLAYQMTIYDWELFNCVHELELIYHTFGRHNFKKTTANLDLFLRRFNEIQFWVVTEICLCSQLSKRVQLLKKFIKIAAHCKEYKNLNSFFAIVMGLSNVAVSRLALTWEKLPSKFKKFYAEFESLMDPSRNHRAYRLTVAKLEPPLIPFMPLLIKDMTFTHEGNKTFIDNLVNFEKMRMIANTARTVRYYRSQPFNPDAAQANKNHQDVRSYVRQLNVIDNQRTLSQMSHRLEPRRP
Calcium and integrin-binding protein 1 (Homo sapiens), sequence (Q99828 whole entry, looked up): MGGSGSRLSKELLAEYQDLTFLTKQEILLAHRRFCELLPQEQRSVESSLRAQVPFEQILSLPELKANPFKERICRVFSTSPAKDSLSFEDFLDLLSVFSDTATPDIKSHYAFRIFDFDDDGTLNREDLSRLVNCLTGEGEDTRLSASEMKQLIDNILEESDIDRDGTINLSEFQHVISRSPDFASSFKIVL
Rap guanine nucleotide exchange factor 3 (Homo sapiens), sequence (O95398 whole entry, looked up): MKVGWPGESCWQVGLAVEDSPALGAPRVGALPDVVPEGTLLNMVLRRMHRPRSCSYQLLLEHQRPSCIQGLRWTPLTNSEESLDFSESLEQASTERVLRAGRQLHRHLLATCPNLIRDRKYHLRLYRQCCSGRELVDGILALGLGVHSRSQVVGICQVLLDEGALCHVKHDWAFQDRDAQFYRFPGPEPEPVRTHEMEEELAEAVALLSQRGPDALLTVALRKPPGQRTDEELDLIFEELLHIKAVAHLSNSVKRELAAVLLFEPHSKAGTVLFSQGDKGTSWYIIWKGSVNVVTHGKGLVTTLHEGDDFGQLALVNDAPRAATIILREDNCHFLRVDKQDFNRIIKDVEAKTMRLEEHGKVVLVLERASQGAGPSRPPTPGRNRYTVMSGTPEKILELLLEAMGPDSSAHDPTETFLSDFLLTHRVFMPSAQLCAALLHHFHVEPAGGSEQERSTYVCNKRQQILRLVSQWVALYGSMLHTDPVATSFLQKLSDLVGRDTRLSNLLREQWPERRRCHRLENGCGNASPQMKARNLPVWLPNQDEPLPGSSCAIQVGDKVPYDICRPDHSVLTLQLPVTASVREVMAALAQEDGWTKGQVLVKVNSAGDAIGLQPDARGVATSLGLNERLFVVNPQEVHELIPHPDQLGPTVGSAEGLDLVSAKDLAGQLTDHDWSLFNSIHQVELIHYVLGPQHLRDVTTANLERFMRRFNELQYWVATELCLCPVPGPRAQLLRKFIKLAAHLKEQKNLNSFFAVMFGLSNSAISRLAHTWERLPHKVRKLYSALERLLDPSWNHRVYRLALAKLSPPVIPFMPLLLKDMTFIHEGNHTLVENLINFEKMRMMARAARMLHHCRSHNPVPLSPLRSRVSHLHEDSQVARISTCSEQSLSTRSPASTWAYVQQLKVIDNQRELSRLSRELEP
Papain (Carica papaya), sequence (P00784 whole entry, looked up): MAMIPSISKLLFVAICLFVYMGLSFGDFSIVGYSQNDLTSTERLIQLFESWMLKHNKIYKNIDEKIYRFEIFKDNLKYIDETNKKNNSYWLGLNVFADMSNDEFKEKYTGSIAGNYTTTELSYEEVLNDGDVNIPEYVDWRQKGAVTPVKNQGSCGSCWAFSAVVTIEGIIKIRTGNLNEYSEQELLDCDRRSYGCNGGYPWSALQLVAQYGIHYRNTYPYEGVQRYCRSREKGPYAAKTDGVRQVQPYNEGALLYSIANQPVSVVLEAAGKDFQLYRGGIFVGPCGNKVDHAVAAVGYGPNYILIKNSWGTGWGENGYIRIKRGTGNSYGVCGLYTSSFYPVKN
Nicotinamide N-methyltransferase (Homo sapiens), sequence (P40261 whole entry, looked up): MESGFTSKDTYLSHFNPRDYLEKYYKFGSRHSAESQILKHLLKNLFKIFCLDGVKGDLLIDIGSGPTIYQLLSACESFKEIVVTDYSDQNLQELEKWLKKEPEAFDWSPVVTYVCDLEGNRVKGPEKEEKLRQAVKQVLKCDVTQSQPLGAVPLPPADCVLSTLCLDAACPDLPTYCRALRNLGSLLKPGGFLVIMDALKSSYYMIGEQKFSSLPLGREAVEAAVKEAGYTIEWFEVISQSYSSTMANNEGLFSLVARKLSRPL
Catechol O-methyltransferase (Homo sapiens), sequence (P21964 whole entry, looked up): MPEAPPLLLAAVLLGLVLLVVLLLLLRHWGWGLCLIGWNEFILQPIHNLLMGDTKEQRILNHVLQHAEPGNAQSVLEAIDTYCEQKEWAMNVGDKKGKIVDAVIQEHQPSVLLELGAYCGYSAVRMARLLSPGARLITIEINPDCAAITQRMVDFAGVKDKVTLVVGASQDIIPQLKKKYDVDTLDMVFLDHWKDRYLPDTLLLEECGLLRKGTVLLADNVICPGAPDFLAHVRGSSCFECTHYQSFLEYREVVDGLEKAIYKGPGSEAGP
Phenylethanolamine N-methyltransferase (Homo sapiens), sequence (P11086 whole entry, looked up): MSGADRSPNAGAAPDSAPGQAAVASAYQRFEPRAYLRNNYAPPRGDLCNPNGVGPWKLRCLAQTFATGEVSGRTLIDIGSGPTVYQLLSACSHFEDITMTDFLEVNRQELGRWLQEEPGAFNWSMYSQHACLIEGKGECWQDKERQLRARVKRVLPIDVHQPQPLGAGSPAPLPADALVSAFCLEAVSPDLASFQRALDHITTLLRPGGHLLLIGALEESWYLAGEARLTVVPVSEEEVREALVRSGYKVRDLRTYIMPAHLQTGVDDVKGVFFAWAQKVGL

O=C1OC(=O)C2C3CCC(O3)C12 (configuration not stated)
Potency [1]: inactive | Potency [2]: inactive | Potency (Papain (Carica papaya)): inactive

Cn1ccnc1
Potency [1]: inactive | Potency [2]: inactive | Potency (Papain (Carica papaya)): inactive

NC(=O)CNCCC(c1ccccc1)c1ccccc1
Potency [1]: inactive | Potency [2]: inactive | Potency (Papain (Carica papaya)): inactive

CCCn1c(=O)c2[nH]c(-c3ccc(S(=O)(=O)O)cc3)nc2n(CCC)c1=O
Potency [1]: inactive | Potency [2]: inactive | Potency (Papain (Carica papaya)): 25.1 µM (active)

C=CCN1CCc2c(cc(O)c(O)c2Br)[C@@H](c2ccccc2)C1
Potency [1]: inactive | Potency [2]: inactive | Potency (Papain (Carica papaya)): inactive | activity [3]: 62% | activity change, negative = inhibition [4]: 5.44% | activity [5]: -9.94% | activity [6]: -1.34%

COC(=O)C1=C(C)NC(C)=C([N+](=O)[O-])C1c1ccccc1C(F)(F)F (configuration not stated)
Potency [1]: inactive | Potency [2]: inactive | Potency (Papain (Carica papaya)): inactive | Potency [7]: inactive | Potency [8]: inactive | Potency [9]: inactive | outcome [10]: inactive | outcome [11]: inactive
